# Experimental data: publication PMC8384837, “Expanding the binding specificity for RNA recognition by a PUF domain”
# Key:
# Assay in all cases: yeast three-hybrid, YBZ-1, SC-Leu-His + 0.5 mM 3-AT, 4 days
# Settings in all cases: tags: N-Gal4 AD-HA kept; label: inside an RPR1-promoter hybrid RNA with tandem MS2 sites; ssRNA
# PUM1 PUF domain R1-RAQ = PUM1 PUF domain R1-RAQ (Homo sapiens, UniProt Q14671 828-1176, S863R;R864A)
# How it was run: (§1)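 The interaction score is the log change in how often each variant appears, from input to selection. Frequencies came from PCR-amplified, Illumina-sequenced repeat regions of Pumilio-1 PUF domain libraries grown in strain YBZ-1 (LexA–MS2 coat fusion, HIS3 reporter) alongside matching RNA elements. Input plates were SC-Leu and selection plates were SC-Leu-His + 0.5 mM 3-AT, each for four days, and the log2 calculation used a pseudocount of 1 where a variant was absent.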
# PUM1 PUF domain R5-KGG = PUM1 PUF domain R5-KGG (Homo sapiens, UniProt Q14671 828-1176, C1007K;R1008G;Q1011G)
# How it was run: as §1
# PUM1 PUF domain R1-YKR = PUM1 PUF domain R1-YKR (Homo sapiens, UniProt Q14671 828-1176, S863Y;R864K;Q867R)
# How it was run: as §1
# PUM1 PUF domain R1-RRR = PUM1 PUF domain R1-RRR (Homo sapiens, UniProt Q14671 828-1176, S863R;Q867R)
# How it was run: as §1
# PUM1 PUF domain R1-KVE = PUM1 PUF domain R1-KVE (Homo sapiens, UniProt Q14671 828-1176, S863K;R864V;Q867E)
# How it was run: as §1
# PUM1 PUF domain R5-KSN = PUM1 PUF domain R5-KSN (Homo sapiens, UniProt Q14671 828-1176, C1007K;R1008S;Q1011N)
# How it was run: as §1
# PUM1 PUF domain R2-AVA = PUM1 PUF domain R2-AVA (Homo sapiens, UniProt Q14671 828-1176, N899A;Y900V;Q903A)
# How it was run: as §1
# PUM1 PUF domain R8-RHN = PUM1 PUF domain R8-RHN (Homo sapiens, UniProt Q14671 828-1176, N1122R;Y1123H;Q1126N)
# How it was run: as §1
# PUM1 PUF domain R8-TWN = PUM1 PUF domain R8-TWN (Homo sapiens, UniProt Q14671 828-1176, N1122T;Y1123W;Q1126N)
# How it was run: as §1
# PUM1 PUF domain R8-RFN = PUM1 PUF domain R8-RFN (Homo sapiens, UniProt Q14671 828-1176, N1122R;Y1123F;Q1126N)
# How it was run: as §1
# PUM1 PUF domain R1-VWK = PUM1 PUF domain R1-VWK (Homo sapiens, UniProt Q14671 828-1176, S863V;R864W;Q867K)
# How it was run: as §1
# PUM1 PUF domain R1-NIS = PUM1 PUF domain R1-NIS (Homo sapiens, UniProt Q14671 828-1176, S863N;R864I;Q867S)
# How it was run: as §1
# PUM1 PUF domain R3-FFA = PUM1 PUF domain R3-FFA (Homo sapiens, UniProt Q14671 828-1176, C935F;R936F;Q939A)
# How it was run: as §1
# PUM1 PUF domain R4-CPL = PUM1 PUF domain R4-CPL (Homo sapiens, UniProt Q14671 828-1176, N971C;H972P;Q975L)
# How it was run: as §1
# PUM1 PUF domain R4-FGQ = PUM1 PUF domain R4-FGQ (Homo sapiens, UniProt Q14671 828-1176, N971F;H972G)
# How it was run: as §1
# PUM1 PUF domain R4-NFQ = PUM1 PUF domain R4-NFQ (Homo sapiens, UniProt Q14671 828-1176, H972F)
# How it was run: as §1
# PUM1 PUF domain R3-YWR = PUM1 PUF domain R3-YWR (Homo sapiens, UniProt Q14671 828-1176, C935Y;R936W;Q939R)
# How it was run: as §1
# PUM1 PUF domain R3-YRS = PUM1 PUF domain R3-YRS (Homo sapiens, UniProt Q14671 828-1176, C935Y;Q939S)
# How it was run: as §1
# PUM1 PUF domain R3-LRM = PUM1 PUF domain R3-LRM (Homo sapiens, UniProt Q14671 828-1176, C935L;Q939M)
# How it was run: as §1
# PUM1 PUF domain R3-CNT = PUM1 PUF domain R3-CNT (Homo sapiens, UniProt Q14671 828-1176, R936N;Q939T)
# How it was run: as §1
# Sequence of PUM1 PUF domain R1-RAQ (Q14671 828-1176 S863R/R864A): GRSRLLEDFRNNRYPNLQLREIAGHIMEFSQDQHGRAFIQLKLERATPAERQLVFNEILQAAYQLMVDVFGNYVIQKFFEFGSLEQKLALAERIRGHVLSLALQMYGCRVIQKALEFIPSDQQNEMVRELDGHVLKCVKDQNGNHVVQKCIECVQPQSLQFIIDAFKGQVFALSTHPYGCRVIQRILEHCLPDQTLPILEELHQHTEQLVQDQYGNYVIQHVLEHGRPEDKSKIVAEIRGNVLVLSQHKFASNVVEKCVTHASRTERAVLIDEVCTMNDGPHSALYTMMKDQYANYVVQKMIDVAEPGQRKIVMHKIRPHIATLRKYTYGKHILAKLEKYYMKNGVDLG
# Sequence of PUM1 PUF domain R3-FFA (Q14671 828-1176 C935F/R936F/Q939A): as the sequence (Q14671 828-1176 S863R/R864A) above, with R36S, A37R, C108F, R109F, Q112A counted along it
# Sequence of PUM1 PUF domain R1-KVE (Q14671 828-1176 S863K/R864V/Q867E): as the sequence (Q14671 828-1176 S863R/R864A) above, with R36K, A37V, Q40E counted along it
# Sequence of PUM1 PUF domain R4-CPL (Q14671 828-1176 N971C/H972P/Q975L): as the sequence (Q14671 828-1176 S863R/R864A) above, with R36S, A37R, N144C, H145P, Q148L counted along it
# Sequence of PUM1 PUF domain R8-RFN (Q14671 828-1176 N1122R/Y1123F/Q1126N): as the sequence (Q14671 828-1176 S863R/R864A) above, with R36S, A37R, N295R, Y296F, Q299N counted along it
# Sequence of PUM1 PUF domain R1-RRR (Q14671 828-1176 S863R/Q867R): as the sequence (Q14671 828-1176 S863R/R864A) above, with A37R, Q40R counted along it
# Sequence of PUM1 PUF domain R3-YRS (Q14671 828-1176 C935Y/Q939S): as the sequence (Q14671 828-1176 S863R/R864A) above, with R36S, A37R, C108Y, Q112S counted along it
# Sequence of PUM1 PUF domain R5-KGG (Q14671 828-1176 C1007K/R1008G/Q1011G): as the sequence (Q14671 828-1176 S863R/R864A) above, with R36S, A37R, C180K, R181G, Q184G counted along it
# Sequence of PUM1 PUF domain R4-NFQ (Q14671 828-1176 H972F): as the sequence (Q14671 828-1176 S863R/R864A) above, with R36S, A37R, H145F counted along it
# Sequence of PUM1 PUF domain R1-VWK (Q14671 828-1176 S863V/R864W/Q867K): as the sequence (Q14671 828-1176 S863R/R864A) above, with R36V, A37W, Q40K counted along it
# Sequence of PUM1 PUF domain R3-CNT (Q14671 828-1176 R936N/Q939T): as the sequence (Q14671 828-1176 S863R/R864A) above, with R36S, A37R, R109N, Q112T counted along it
# Sequence of PUM1 PUF domain R3-LRM (Q14671 828-1176 C935L/Q939M): as the sequence (Q14671 828-1176 S863R/R864A) above, with R36S, A37R, C108L, Q112M counted along it
# Sequence of PUM1 PUF domain R3-YWR (Q14671 828-1176 C935Y/R936W/Q939R): as the sequence (Q14671 828-1176 S863R/R864A) above, with R36S, A37R, C108Y, R109W, Q112R counted along it
# Sequence of PUM1 PUF domain R1-YKR (Q14671 828-1176 S863Y/R864K/Q867R): as the sequence (Q14671 828-1176 S863R/R864A) above, with R36Y, A37K, Q40R counted along it
# Sequence of PUM1 PUF domain R8-RHN (Q14671 828-1176 N1122R/Y1123H/Q1126N): as the sequence (Q14671 828-1176 S863R/R864A) above, with R36S, A37R, N295R, Y296H, Q299N counted along it
# Sequence of PUM1 PUF domain R5-KSN (Q14671 828-1176 C1007K/R1008S/Q1011N): as the sequence (Q14671 828-1176 S863R/R864A) above, with R36S, A37R, C180K, R181S, Q184N counted along it
# Sequence of PUM1 PUF domain R8-TWN (Q14671 828-1176 N1122T/Y1123W/Q1126N): as the sequence (Q14671 828-1176 S863R/R864A) above, with R36S, A37R, N295T, Y296W, Q299N counted along it
# Sequence of PUM1 PUF domain R2-AVA (Q14671 828-1176 N899A/Y900V/Q903A): as the sequence (Q14671 828-1176 S863R/R864A) above, with R36S, A37R, N72A, Y73V, Q76A counted along it
# Sequence of PUM1 PUF domain R4-FGQ (Q14671 828-1176 N971F/H972G): as the sequence (Q14671 828-1176 S863R/R864A) above, with R36S, A37R, N144F, H145G counted along it
# Sequence of PUM1 PUF domain R1-NIS (Q14671 828-1176 S863N/R864I/Q867S): as the sequence (Q14671 828-1176 S863R/R864A) above, with R36N, A37I, Q40S counted along it
sequence,measurement,setting,value
GGCUAGAACUAGUGGAUCCCCCGGCGCCCGGCGGCUCGAGCCCGGGUAAGUGUAAAUGGUCUGCAUGCCGCCGGGCGCCAUGCCUGCAGGUCGACUCUAGAAAACAUG,binding signal,PUM1 PUF domain R1-RAQ,1.23 log2 enrichment (interaction score)
GGCUAGAACUAGUGGAUCCCCCGGCGCCCGGCGGCUCGAGCCCGGGUAAGUGUUAAUAGUCUGCAUGCCGCCGGGCGCCAUGCCUGCAGGUCGACUCUAGAAAACAUG,binding signal,PUM1 PUF domain R5-KGG,2.27 log2 enrichment (interaction score)
GGCUAGAACUAGUGGAUCCCCCGGCGCCCGGCGGCUCGAGCCCGGGUAAGUGUAAAUCGUCUGCAUGCCGCCGGGCGCCAUGCCUGCAGGUCGACUCUAGAAAACAUG,binding signal,PUM1 PUF domain R1-YKR,8.91 log2 enrichment (interaction score)
same,binding signal,PUM1 PUF domain R1-RRR,2.46 log2 enrichment (interaction score)
same,binding signal,PUM1 PUF domain R1-RAQ,2.93 log2 enrichment (interaction score)
same,binding signal,PUM1 PUF domain R1-KVE,3.75 log2 enrichment (interaction score)
GGCUAGAACUAGUGGAUCCCCCGGCGCCCGGCGGCUCGAGCCCGGGUAAGUGUCAAUAGUCUGCAUGCCGCCGGGCGCCAUGCCUGCAGGUCGACUCUAGAAAACAUG,binding signal,PUM1 PUF domain R5-KSN,3.85 log2 enrichment (interaction score)
same,binding signal,PUM1 PUF domain R5-KGG,2.89 log2 enrichment (interaction score)
GGCUAGAACUAGUGGAUCCCCCGGCGCCCGGCGGCUCGAGCCCGGGUAAGUGUAAAGAGUCUGCAUGCCGCCGGGCGCCAUGCCUGCAGGUCGACUCUAGAAAACAUG,binding signal,PUM1 PUF domain R2-AVA,2.41 log2 enrichment (interaction score)
GGCUAGAACUAGUGGAUCCCCCGGCGCCCGGCGGCUCGAGCCCGGGUAAGCGUAAAUAGUCUGCAUGCCGCCGGGCGCCAUGCCUGCAGGUCGACUCUAGAAAACAUG,binding signal,PUM1 PUF domain R8-RHN,5.56 log2 enrichment (interaction score)
same,binding signal,PUM1 PUF domain R8-TWN,2.51 log2 enrichment (interaction score)
same,binding signal,PUM1 PUF domain R8-RFN,2.57 log2 enrichment (interaction score)
GGCUAGAACUAGUGGAUCCCCCGGCGCCCGGCGGCUCGAGCCCGGGUAAGUGUAAAUUGUCUGCAUGCCGCCGGGCGCCAUGCCUGCAGGUCGACUCUAGAAAACAUG,binding signal,PUM1 PUF domain R1-RRR,2.49 log2 enrichment (interaction score)
same,binding signal,PUM1 PUF domain R1-RAQ,2.71 log2 enrichment (interaction score)
same,binding signal,PUM1 PUF domain R1-KVE,3.9 log2 enrichment (interaction score)
same,binding signal,PUM1 PUF domain R1-VWK,3.24 log2 enrichment (interaction score)
same,binding signal,PUM1 PUF domain R1-NIS,6.67 log2 enrichment (interaction score)
GGCUAGAACUAGUGGAUCCCCCGGCGCCCGGCGGCUCGAGCCCGGGUAAGUGUAAUUAGUCUGCAUGCCGCCGGGCGCCAUGCCUGCAGGUCGACUCUAGAAAACAUG,binding signal,PUM1 PUF domain R3-FFA,4.46 log2 enrichment (interaction score)
GGCUAGAACUAGUGGAUCCCCCGGCGCCCGGCGGCUCGAGCCCGGGUAAGUGUAUAUAGUCUGCAUGCCGCCGGGCGCCAUGCCUGCAGGUCGACUCUAGAAAACAUG,binding signal,PUM1 PUF domain R4-CPL,1.78 log2 enrichment (interaction score)
same,binding signal,PUM1 PUF domain R4-FGQ,3.63 log2 enrichment (interaction score)
same,binding signal,PUM1 PUF domain R4-NFQ,2.34 log2 enrichment (interaction score)
GGCUAGAACUAGUGGAUCCCCCGGCGCCCGGCGGCUCGAGCCCGGGUAAGUGUAAGUAGUCUGCAUGCCGCCGGGCGCCAUGCCUGCAGGUCGACUCUAGAAAACAUG,binding signal,PUM1 PUF domain R3-YWR,5.62 log2 enrichment (interaction score)
same,binding signal,PUM1 PUF domain R3-YRS,4.29 log2 enrichment (interaction score)
same,binding signal,PUM1 PUF domain R3-FFA,8.18 log2 enrichment (interaction score)
same,binding signal,PUM1 PUF domain R3-LRM,3.32 log2 enrichment (interaction score)
GGCUAGAACUAGUGGAUCCCCCGGCGCCCGGCGGCUCGAGCCCGGGUAAGUGUAAAUAGUCUGCAUGCCGCCGGGCGCCAUGCCUGCAGGUCGACUCUAGAAAACAUG,binding signal,PUM1 PUF domain R4-CPL,3.68 log2 enrichment (interaction score)
same,binding signal,PUM1 PUF domain R3-YRS,1.29 log2 enrichment (interaction score)
same,binding signal,PUM1 PUF domain R3-CNT,2.18 log2 enrichment (interaction score)
same,binding signal,PUM1 PUF domain R8-RFN,2.38 log2 enrichment (interaction score)
